Test results taken from the supplement of paper PMC10849652.
Targets with a hit are over-represented here; the source holds about 7,900 in all. About 0.6% of all pairs of compound and target were hits.

What was measured:
Experiment in all cases: log2 fold change, soluble protein after heating vs DMSO (PISA); higher = thermal stabilisation; K562 cells, 10 uM, 30 min; active = over 0.2 and 3.5 SD of the protein, either way, in both replicates (recomputed)
[1] = compound: C1=CC=C(C=C1)[C@H](COC2=CC3=C(C=C2)NC(=O)N3)NC(=O)C4=CC=CN(C4=O)CC5=CC(=C(C=C5)F)F
Summary of the method: (§1)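 K562 cells at 2×10^6 cells/mL were exposed to 10 μM compound for 30 min, then aliquots were heated for 3 min across 48°C-58°C, pooled, and extracted in PBS containing 0.5% NP-40 at 4°C. The supernatant after 21,000xg for 90 min was taken as soluble protein and measured by TMTpro 16plex LC-MS/MS with channel sums equalised. Thermal stability is reported relative to control samples, with values from duplicates. Fold changes are given on a log2 scale.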

[2] = compound: CC1=C(SC2=C1C(=N[C@H](C3=NN=C(N32)C)CC(=O)N)C4=CC=C(C=C4)Cl)C
Summary of the method: as §1

[3] = compound: CC1=C2C(=CC=C1)N=C(N(C2=O)C3=CC=CC=C3C)CN4C=NC5=C(N=CN=C54)N
Summary of the method: as §1

[4] = compound: Cc1sc2c(c1C)C(c1ccc(Cl)cc1)=N[C@@H](CC(=O)OC(C)(C)C)c1nnc(C)n1-2
Summary of the method: as §1

[5] = compound: c1ccc([C@@H]2C[C@H]2NC2CCNCC2)cc1
Summary of the method: as §1

Measured: log2 fold change

LGALS8 isoform 2 (UniProt O00214)
inactive: [1] -0.032 | [2] 0.011 | [3] -0.166 | [4] -0.022 | [5] -0.12

KHDC4 (UniProt Q7Z7F0)
inactive: [1] -0.063 | [2] 0.129 | [3] 0.007 | [4] -0.061 | [5] -0.064

ITIH4 (UniProt Q14624)
inactive: [1] -0.088 | [2] 0.015 | [3] 0.089 | [4] -0.133 | [5] -0.006

KXD1 (UniProt Q9BQD3)
Chain of UniProt Q9BQD3 (Q9BQD3 whole entry, looked up): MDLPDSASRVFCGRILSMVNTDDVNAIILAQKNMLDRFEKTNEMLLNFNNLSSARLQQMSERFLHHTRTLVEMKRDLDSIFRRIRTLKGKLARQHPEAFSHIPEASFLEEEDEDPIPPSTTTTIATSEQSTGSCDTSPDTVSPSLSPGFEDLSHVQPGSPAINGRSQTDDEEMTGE
inactive: [1] -0.178 | [2] 0.079 | [3] 0.042 | [4] -0.079 | [5] 0.034

ME2 (UniProt P23368)
inactive: [1] 0.046 | [2] 0.073 | [3] 0.078 | [4] -0.086 | [5] 0.09

KDM3B (UniProt Q7LBC6)
inactive: [1] -0.013 | [2] 0.026 | [3] 0.08 | [4] 0.038 | [5] 0.071

KLC2 (UniProt Q9H0B6)
inactive: [1] -0.046 | [2] 0.085 | [3] 0.118 | [4] 0.032 | [5] 0

MARK2 (UniProt E9PC69)
inactive: [1] -0.029 | [2] 0.038 | [3] 0.174 | [4] 0.126 | [5] -0.052

LUC7L3 (UniProt O95232)
inactive: [1] 0.002 | [2] -0.021 | [3] 0.023 | [4] 0.021 | [5] 0.028

LRFN1 (UniProt Q9P244)
Chain of UniProt Q9P244 (Q9P244 whole entry, looked up): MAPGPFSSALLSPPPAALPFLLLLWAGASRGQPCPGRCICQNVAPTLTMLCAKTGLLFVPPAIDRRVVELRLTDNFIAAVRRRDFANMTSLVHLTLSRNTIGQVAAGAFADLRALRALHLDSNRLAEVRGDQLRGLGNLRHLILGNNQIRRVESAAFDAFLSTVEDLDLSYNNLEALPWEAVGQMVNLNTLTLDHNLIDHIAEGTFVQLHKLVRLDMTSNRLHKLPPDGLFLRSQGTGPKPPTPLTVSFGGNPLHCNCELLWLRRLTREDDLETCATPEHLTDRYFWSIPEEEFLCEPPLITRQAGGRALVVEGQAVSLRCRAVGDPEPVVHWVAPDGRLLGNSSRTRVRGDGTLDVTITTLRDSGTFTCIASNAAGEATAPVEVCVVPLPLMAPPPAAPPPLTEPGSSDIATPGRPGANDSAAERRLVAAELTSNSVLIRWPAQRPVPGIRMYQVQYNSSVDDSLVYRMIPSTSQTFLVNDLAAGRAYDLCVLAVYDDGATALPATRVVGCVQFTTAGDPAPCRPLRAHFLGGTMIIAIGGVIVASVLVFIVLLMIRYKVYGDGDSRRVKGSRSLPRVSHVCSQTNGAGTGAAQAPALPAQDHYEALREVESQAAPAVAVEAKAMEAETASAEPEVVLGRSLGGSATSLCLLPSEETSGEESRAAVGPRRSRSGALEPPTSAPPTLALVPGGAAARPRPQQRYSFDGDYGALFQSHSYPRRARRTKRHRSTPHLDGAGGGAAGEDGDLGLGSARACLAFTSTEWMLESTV
inactive: [1] -0.069 | [2] 0.183 | [3] 0.042 | [4] -0.02 | [5] -0.411

ILKAP (UniProt Q9H0C8)
inactive: [1] -0.071 | [2] 0.076 | [3] 0.135 | [4] -0.045 | [5] -0.046

KDM1A isoform 2 (UniProt O60341)
active: [5] 1.73
inactive: [1] -0.05 | [2] 0 | [3] 0.087 | [4] -0.019

LYN (UniProt P07948)
inactive: [1] 0.035 | [2] 0.038 | [3] 0.013 | [4] 0.028 | [5] -0.043

KCT2 (UniProt Q8NC54)
Chain of UniProt Q8NC54 (Q8NC54 whole entry, looked up): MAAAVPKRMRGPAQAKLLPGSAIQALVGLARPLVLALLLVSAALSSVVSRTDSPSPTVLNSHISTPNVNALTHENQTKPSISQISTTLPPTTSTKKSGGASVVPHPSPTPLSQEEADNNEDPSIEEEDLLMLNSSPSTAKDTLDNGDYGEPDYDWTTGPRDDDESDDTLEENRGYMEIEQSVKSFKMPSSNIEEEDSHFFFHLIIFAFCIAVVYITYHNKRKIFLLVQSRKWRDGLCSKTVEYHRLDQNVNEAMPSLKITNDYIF
inactive: [1] 0.046 | [2] 0.024 | [3] -0.01 | [4] -0.014 | [5] 0.028

IMMP1L (UniProt Q96LU5)
Chain of UniProt Q96LU5 (Q96LU5 whole entry, looked up): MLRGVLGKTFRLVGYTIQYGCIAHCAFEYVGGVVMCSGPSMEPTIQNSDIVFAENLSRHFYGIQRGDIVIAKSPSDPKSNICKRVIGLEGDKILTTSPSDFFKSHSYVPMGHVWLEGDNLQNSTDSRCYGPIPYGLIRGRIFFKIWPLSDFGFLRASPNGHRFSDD
inactive: [1] 0.054 | [2] 0.045 | [3] 0.101 | [4] -0.021 | [5] 0.024

MAP1LC3B2 (UniProt A6NCE7)
inactive: [1] 0.015 | [2] 0.113 | [3] 0.021 | [4] -0.015 | [5] -0.073

LUZP1 (UniProt Q86V48)
Chain of UniProt Q86V48 (Q86V48 whole entry, looked up): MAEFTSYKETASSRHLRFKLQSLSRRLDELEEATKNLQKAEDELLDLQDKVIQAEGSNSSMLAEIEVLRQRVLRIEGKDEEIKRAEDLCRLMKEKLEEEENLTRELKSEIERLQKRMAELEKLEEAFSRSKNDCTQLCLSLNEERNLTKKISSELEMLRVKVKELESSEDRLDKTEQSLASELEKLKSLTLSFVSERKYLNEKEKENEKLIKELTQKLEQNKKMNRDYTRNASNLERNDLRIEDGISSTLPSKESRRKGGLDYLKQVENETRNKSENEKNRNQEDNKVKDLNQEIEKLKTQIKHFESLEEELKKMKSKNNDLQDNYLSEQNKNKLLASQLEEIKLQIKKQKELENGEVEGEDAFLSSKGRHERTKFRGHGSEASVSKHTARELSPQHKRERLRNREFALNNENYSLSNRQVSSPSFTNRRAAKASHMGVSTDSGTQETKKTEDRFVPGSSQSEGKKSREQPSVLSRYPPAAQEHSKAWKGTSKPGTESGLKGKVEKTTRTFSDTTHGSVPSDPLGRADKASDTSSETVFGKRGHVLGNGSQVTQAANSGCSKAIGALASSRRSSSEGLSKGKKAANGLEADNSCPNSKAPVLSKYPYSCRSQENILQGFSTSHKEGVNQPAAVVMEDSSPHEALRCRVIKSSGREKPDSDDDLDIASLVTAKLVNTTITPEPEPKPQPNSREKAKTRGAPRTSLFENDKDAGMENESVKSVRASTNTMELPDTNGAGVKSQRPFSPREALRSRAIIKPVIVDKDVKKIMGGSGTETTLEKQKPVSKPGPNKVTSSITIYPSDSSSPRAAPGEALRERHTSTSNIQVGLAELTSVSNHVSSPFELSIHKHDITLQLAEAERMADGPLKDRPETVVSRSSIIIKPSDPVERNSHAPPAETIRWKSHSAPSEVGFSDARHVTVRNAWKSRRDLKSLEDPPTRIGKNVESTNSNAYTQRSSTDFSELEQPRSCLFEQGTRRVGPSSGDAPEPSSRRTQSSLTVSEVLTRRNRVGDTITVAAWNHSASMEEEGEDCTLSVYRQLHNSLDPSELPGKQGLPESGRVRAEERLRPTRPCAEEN
inactive: [1] -0.053 | [2] -0.141 | [3] -0.171 | [4] -0.217 | [5] -0.201

MAP3K7 (UniProt O43318)
Chain of UniProt O43318 (O43318 whole entry, looked up): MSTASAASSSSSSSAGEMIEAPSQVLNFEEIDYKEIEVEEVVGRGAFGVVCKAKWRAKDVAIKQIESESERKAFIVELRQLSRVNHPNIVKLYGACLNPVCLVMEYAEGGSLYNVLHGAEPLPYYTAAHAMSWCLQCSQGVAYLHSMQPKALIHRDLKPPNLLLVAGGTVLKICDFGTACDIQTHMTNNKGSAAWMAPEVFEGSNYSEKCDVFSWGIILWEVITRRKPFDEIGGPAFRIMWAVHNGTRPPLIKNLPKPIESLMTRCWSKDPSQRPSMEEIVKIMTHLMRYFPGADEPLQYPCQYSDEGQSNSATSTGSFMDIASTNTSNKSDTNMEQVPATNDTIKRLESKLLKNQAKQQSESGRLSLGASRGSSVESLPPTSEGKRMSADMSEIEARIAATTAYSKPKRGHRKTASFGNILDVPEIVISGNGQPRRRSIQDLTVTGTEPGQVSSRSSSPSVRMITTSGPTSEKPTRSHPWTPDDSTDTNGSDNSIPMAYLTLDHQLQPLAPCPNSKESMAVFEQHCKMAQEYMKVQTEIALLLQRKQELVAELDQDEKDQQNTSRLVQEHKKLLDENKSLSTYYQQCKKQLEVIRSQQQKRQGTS
inactive: [1] -0.085 | [2] 0.005 | [3] 0.11 | [4] 0.061 | [5] 0.023

JAK3 (UniProt P52333)
inactive: [1] -0.011 | [2] 0.075 | [3] -0.027 | [4] 0.009 | [5] 0.032

METAP1D (UniProt Q6UB28)
Chain of UniProt Q6UB28 (Q6UB28 whole entry, looked up): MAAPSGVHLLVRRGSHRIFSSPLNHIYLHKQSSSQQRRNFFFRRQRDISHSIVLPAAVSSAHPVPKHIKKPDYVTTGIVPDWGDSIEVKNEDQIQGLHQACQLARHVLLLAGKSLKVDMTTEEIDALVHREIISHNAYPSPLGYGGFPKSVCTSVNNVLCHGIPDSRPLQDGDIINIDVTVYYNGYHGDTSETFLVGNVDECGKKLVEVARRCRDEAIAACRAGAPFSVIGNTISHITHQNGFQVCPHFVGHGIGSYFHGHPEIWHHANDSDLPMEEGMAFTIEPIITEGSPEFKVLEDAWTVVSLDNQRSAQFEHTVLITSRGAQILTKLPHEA
inactive: [1] 0.106 | [2] -0.125 | [3] 0.083 | [4] 0.08 | [5] 0.127

MCL1 (UniProt Q07820)
inactive: [1] -0.013 | [2] 0.125 | [3] 0.135 | [4] 0.057 | [5] 0.073

MAP4K5 (UniProt Q9Y4K4)
Chain of UniProt Q9Y4K4 (Q9Y4K4 whole entry, looked up): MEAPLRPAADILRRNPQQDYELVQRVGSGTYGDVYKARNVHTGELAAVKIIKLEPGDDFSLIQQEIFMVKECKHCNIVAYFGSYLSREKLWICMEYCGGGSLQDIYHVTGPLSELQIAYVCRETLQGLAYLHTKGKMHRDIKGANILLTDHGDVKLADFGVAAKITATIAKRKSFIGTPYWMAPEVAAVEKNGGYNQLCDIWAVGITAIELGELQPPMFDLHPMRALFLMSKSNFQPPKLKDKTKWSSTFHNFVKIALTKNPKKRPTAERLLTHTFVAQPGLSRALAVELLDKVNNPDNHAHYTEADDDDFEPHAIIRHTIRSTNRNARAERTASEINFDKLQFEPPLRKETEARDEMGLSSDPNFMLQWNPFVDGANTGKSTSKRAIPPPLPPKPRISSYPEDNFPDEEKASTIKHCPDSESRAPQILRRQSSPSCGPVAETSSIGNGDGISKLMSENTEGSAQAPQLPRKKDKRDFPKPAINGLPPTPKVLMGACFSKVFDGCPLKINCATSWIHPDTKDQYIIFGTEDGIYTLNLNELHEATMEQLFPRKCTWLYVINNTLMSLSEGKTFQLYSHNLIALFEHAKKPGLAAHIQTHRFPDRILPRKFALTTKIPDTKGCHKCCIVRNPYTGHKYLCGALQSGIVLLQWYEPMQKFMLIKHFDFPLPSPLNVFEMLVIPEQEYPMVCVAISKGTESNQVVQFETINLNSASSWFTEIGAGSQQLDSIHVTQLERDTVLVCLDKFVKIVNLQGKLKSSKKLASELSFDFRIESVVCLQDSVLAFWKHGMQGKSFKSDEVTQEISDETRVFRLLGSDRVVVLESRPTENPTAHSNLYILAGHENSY
inactive: [1] 0.055 | [2] -0.039 | [3] 0.107 | [4] 0.05 | [5] 0.062

IMMT isoform 4 (UniProt Q16891)
Chain of UniProt Q16891 (Q16891 whole entry, looked up): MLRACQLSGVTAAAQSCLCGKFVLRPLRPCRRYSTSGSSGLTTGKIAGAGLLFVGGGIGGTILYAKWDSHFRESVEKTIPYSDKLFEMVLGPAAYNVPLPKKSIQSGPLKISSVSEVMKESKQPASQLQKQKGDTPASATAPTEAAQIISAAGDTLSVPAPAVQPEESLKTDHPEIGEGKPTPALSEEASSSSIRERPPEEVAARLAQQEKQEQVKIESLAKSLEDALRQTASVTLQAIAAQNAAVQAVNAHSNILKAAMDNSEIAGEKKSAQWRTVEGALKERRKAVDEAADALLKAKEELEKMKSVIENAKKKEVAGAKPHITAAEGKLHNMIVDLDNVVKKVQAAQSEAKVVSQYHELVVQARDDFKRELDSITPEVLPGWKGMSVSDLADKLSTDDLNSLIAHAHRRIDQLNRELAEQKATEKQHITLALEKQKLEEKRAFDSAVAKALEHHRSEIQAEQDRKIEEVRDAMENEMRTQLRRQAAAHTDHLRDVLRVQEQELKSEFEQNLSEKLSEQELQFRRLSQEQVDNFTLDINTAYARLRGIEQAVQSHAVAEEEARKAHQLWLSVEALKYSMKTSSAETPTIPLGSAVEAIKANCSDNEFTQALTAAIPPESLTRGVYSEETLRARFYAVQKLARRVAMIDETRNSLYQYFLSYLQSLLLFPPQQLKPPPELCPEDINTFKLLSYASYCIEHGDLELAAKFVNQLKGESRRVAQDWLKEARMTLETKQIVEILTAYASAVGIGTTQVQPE
inactive: [1] 0.005 | [2] 0.021 | [3] 0.026 | [4] -0.025 | [5] -0.008

KLHDC4 (UniProt Q8TBB5)
inactive: [1] 0.048 | [2] -0.074 | [3] -0.165 | [4] 0.084 | [5] -0.047
